Screening data (PubChem)
ALR inh: human ALR oxidase inhibition via reduced H2O2 | P55789 | purified ALR, DTT oxidation, H2O2 HRP-luminol luminescence | inhibition, % (test concentration not listed) | 290,000 compounds, 3.8% hits;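 active = mean replicate inhibition above about 79%, with every replicate also reaching it, limit read from the data; inconclusive = only one of the two criteria met; inactive = mean below limit and not every replicate reaching it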
CSC inhib: cancer stem cell inhibition; cancer stem cell-like cells viability, luminescence; inhibition, % at 7.5 µM; 300,000 compounds, 1.1% hits; AID 2717; in the data active = inhibition above about 75%; inconclusive = no clear call, values can overlap the other calls; tested in HMLE shEcad cells
PP5 inh: PP5 (human) phosphatase inhibition; P53041; purified PP5c, OMFP substrate fluorescence; inhibition, % at 6.7 µM; 320,000 compounds, 0.18% hits; AID 1987;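 active = inhibition above the campaign's mean inhibition across all tested compounds plus 3 SD, cut at about 9.5% in these data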;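 note: 0% = DMSO only and 100% = 100 µM cantharidin control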
Target sequence (P53041 whole entry, looked up): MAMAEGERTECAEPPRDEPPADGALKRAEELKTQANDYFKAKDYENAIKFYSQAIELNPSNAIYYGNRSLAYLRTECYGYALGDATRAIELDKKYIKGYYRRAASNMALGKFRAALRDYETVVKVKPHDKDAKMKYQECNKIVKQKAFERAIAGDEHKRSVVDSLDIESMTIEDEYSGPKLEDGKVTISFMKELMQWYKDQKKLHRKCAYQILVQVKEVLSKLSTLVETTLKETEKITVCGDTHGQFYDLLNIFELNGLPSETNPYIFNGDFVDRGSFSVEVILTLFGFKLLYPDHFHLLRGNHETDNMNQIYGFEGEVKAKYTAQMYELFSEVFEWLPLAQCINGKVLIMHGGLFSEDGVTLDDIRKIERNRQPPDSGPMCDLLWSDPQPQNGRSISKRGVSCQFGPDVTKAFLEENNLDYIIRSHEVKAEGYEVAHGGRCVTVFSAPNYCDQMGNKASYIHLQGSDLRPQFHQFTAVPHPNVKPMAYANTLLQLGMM
PP1 counter: blocks human PP1-alpha phosphatase, a PP5 counter-screen; P62136; purified PP1alpha, OMFP fluorescence; inhibition, % at 6.7 µM; 320,000 compounds, 0.9% hits;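 active = inhibition above the mean inhibition of all tested compounds plus 3 SD, computed separately for each screening campaign, cut at about 15% in these data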
Calb FLC: C. albicans growth modulation with fluconazole | growth inhibition, % (concentration not given with the values) | C. albicans CaCi-2 (fluconazole-resistant clinical isolate) + fluconazole, Alamar Blue growth, 48 h | 300,000 compounds, 0.57% hits;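 active = growth inhibition above about 58% in most replicates, limit read from the data, passing the limit was not always enough; inconclusive = exactly half the replicates above a set limit; inactive = most replicates below a set limit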;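 note: all wells also contain fluconazole at 8 µg/ml as a sub-toxic cotreatment; 0% = median of DMSO wells and 100% = median of geldanamycin control wells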
PP1 confirm: human PP1 phosphatase inhibition, confirmation. AID 2358. purified PP1alpha, OMFP substrate fluorescence. inhibition, % at 6.7 µM. shares compounds with PP1 counter. 1,900 compounds, 52% hits;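 active = mean PP1 inhibition above a set limit taken from the earlier primary screen, cut at about 15% in these data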
PP5 inh counter: inhibits human PP5 phosphatase in PP1 counter-screen. inhibition, % at 6.7 µM. 1,900 compounds, 4% hits. purified PP5c, OMFP fluorescence. shares compounds with PP1 counter;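 active = mean PP5 inhibition over triplicate wells above about 9.5% taken from the earlier PP1 screen, limit read from the data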
The depositor's hits bear a star; ? = inconclusive; . = no result given. Sampled rows, rich in hits. Any-hit rate of the full collection: about 5.4%.

SMILES | ALR inh | CSC inhib | PP5 inh | PP1 counter | Calb FLC | PP1 confirm | PP5 inh counter
C/C(CCC(=O)O)=N/Nc1ccc([N+](=O)[O-])cc1[N+](=O)[O-] | -2 | 19 | 3 | -9 | -18 | . | .
O=C(O)C1C2CCC(O2)C1C(=O)Nc1ccc(F)cc1 (stereo not drawn) | -6 | 0 | 44* | 31* | -5 | 11 | 8
COc1cc2nc(CN3CCC(Cc4ccccc4)CC3)[nH]c(=O)c2cc1OC | 4 | -8 | -1 | 1 | 36 | . | .
O=C(NNC(=O)c1cccc([N+](=O)[O-])c1)c1ccncc1 | 3 | . | -1 | 0 | -3 | . | .
O=C(Cc1ccccc1)Nc1ccc(NC(=O)c2ccccc2)nc1 | -9 | 12 | 0 | -4 | -2 | . | .
COc1ccc(NC(=O)c2nc3nc(C)cc(C(F)F)n3n2)cc1OC | . | -10 | 0 | 3 | 0 | . | .
Cc1ccc(OCC(=O)Nc2sc3c(c2C#N)CC(C)(C)NC3(C)C)cc1 | -7 | -7 | 0 | -5 | -1 | . | .
CC(NC(=O)CSc1n[nH]c(N)n1)c1ccccc1 (stereo not drawn) | . | . | 1 | -1 | -2 | . | .
CN1CCSc2ccc(C(=O)Nc3cc(F)ccc3F)cc21 | 10 | . | 0 | -3 | 22 | . | .
O=C(O)C1Nc2ccc(Br)cc2C2C=CCC12 (stereo not drawn) | 30 | -3 | 2 | 38* | 20 | 6 | -2
COc1cccc(/C=N/Nc2cc(N3CCOCC3)ncn2)c1O | -5 | 66 | 4 | 25* | 98* | 20* | -5
Cc1cc(C)n2nc(C(=O)N/N=C/c3ccc(Cl)cc3)nc2n1 | -5 | . | -1 | -7 | -1 | . | .
CC(C)(O)c1ccccc1CC[C@@H](SCC1(CC(=O)O)CC1)c1cccc(/C=C/c2ccc3ccc(Cl)cc3n2)c1 | . | 97* | 1 | 35* | . | 43* | -2
CC(=O)NC1=NN(c2ccccc2)C(=O)C1 | . | -12 | 0 | -4 | -13 | . | .
CCCn1c(=O)c(C(=O)NNS(=O)(=O)c2ccc(Cl)cc2)c(O)c2ccccc21 | 3 | 86* | 0 | 22* | 0 | 16* | -4
CCOc1ccc2nc3cc(NCc4ccc(OC)cc4)ccc3c(N)c2c1 | -7 | 121* | 15* | 65* | 102* | 16* | 38*
COc1cccc(-c2cc(N)nn2C(=O)Nc2ccc(Cl)cc2)c1 | 100* | 65 | 3 | 23* | -4 | 17* | 7
C#CCOCCOCCOCCNc1nc(N2CCN(C(=O)CCCCCCCCCCNC(=O)[C@H](CCCCN)n3cc(C)nn3)CC2)nc(N2CCN(C(=O)CCCCCCCCCCNC(=O)[C@H](CCCN=C(N)N)n3cc(C[C@@H](C)CC)nn3)CC2)n1 | 3 | 168* | 5 | 53* | . | 50* | 0
Oc1ccccc1C(Nc1nccs1)c1ccc2cccnc2c1O (stereo not drawn) | -5 | 138* | -3 | 23* | 95* | 20* | -1
Cc1ccc(/C=N/Nc2ccnc3cc(Cl)ccc23)c(C)c1 | -2 | . | 6 | 33* | -7 | 3 | 2
C#CCOCCOCCOCCNc1nc(N2CCN(C(=O)CCCCCCCCCCNC(=O)[C@@H](CCSC)n3cc(CCO)nn3)CC2)nc(N2CCN(C(=O)CCCCCCCCCCNC(=O)[C@H](CCCN=C(N)N)n3cc(C[C@@H](C)CC)nn3)CC2)n1 | -3 | 67 | 4 | 49* | . | 39* | 4
Cc1c(CCOC(=O)C23CC4CC(CC(C)(C4)C2)C3)sc[n+]1CC(=O)c1ccccc1 | 13 | -7 | 0 | 20* | 15 | -7 | -5
COc1cccc(-c2nnc(NC(=O)c3ccco3)s2)c1 | -3 | 4 | -1 | -4 | 30 | . | .
Cc1[nH]c2ccccc2c1C(c1ccccn1)N1CCCC1 (stereo not drawn) | . | 14 | 1 | -2 | 4 | . | .
CN1CCN(C(c2ccc(C(F)(F)F)cc2)c2cc(Cl)c3cccnc3c2O)CC1 (stereo not drawn) | 10 | 110* | 5 | 21* | 100* | 2 | -3
SMILES | ALR inh | CSC inhib | PP5 inh | PP1 counter | Calb FLC | PP1 confirm | PP5 inh counter
O=C(N/N=C/c1ccc(O)c(O)c1O)/C(=C/c1ccc([N+](=O)[O-])cc1)NC(=O)c1ccccc1 | 91* | 35 | 2 | 32* | 104* | 36* | -2
O=S(=O)(c1ccc(Cl)cc1)N1CCN(Cc2ccc(O)c3ncccc23)CC1 | -2 | 89* | 3 | 18* | 95* | 24* | -2
Cc1ccc(CCc2nnc(SCC(=O)Nc3ccccc3Cl)n2-c2ccccc2)o1 | . | -7 | 1 | 7 | -3 | . | .
O=C(O)CSc1cc(C(=O)c2ccccc2O)cn2c(=O)c3c(-c4ccccc4)csc3nc12 | 98* | 7 | 1 | 20* | 10 | 16* | -5
Cc1ccc(C(=O)O/N=C/c2c(N3CCOCC3)n(C)c3ccccc23)cc1 | 7 | -7 | 3 | 21* | 110* | -1 | 1
O=[N+]([O-])c1ccc(CSc2nc3ncc(Br)cc3[nH]2)cc1 | 0 | -3 | 4 | -4 | 1 | . | .
Cc1cc2nc(-c3ccc(SCC(=O)Nc4ccc(S(=O)(=O)N5CCCC5)cc4)nc3)[nH]c2cc1C | -9 | 22 | 1 | 35* | -4 | 34* | -2
COc1cc(/C=N/Nc2nc(Nc3ccc(C)cc3)nc(-n3nc(C)cc3C)n2)cc(OC)c1OC | -6 | 1 | 4 | 22* | 2 | 21* | 0
CCOc1ccc(C(c2c(O)nc(SC)[nH]c2=O)c2c(O)nc(SC)[nH]c2=O)cc1 | 57 | -2 | 0 | 2 | 2 | . | .
O=C(O)c1ccc(N/N=C/c2ccc(OC(=O)c3cccc(Cl)c3)cc2)cc1 | 4 | 5 | 1 | 52* | 3 | 14 | -1
Cc1cc(NCCCn2ccnc2)n2nc(-c3ccc(F)cc3)cc2n1 | 43 | -7 | 4 | -3 | 21 | . | .
CCOc1cc(NC(=O)c2ccccn2)c(OCC)cc1NC(=O)c1cccc(C)c1 | -20 | -6 | 0 | 0 | -8 | . | .
CN(C)c1ccc(/C=N/NC(=O)c2ccccc2)cc1 | . | 13 | 1 | 1 | 8 | . | .
Cc1cccc(-c2nnc(NC(=O)c3ccc(N4C(=O)CCC4=O)cc3)s2)c1 | -10 | -7 | 5 | 19* | -3 | 12 | 0
Cn1c(=O)c(C(=O)NNC(=O)c2ccccc2Br)c(O)c2ccccc21 | 1 | -1 | 1 | 20* | 1 | 15 | -3
O=C(NNc1nc2ccc(Cl)cc2s1)c1cc(-c2cccs2)nc2ccccc12 | -1 | 109* | 2 | 25* | 86* | 30* | -4
Cc1c(/C=N/n2cnnc2)c2ccccc2n1CCOc1ccc(Cl)cc1 | 25 | 7 | 4 | 29* | -8 | 4 | -3
